KKLEB cytotox: cytotoxicity in KKLEB CF airway cells, primary screen, cytotoxicity control for CF NF-kB inhibitor project, cell-based, uHTS, fluorescence assay plates | activity change (cytotoxicity), % at 5 µM | KKLEB CF airway cells viability, ATPlite luminescence, overnight; hits give low values; cells stimulated with P. aeruginosa culture filtrate | actives 0.36% (n = 360,000);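 active means corrected activity change at or below -50% at 5 µM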
CF NFkB block: inhibitors of PAF-induced NF-kB signaling, primary screen, cell-based, GFP fluorescence, uHTS. KKLEB NF-kB-GFP reporter, GFP fluorescence overnight. inhibition, % at 5 µM. actives 0.86% (n = 360,000). AID 588850, 2011;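 active means at least 50% inhibition at 5 µM, scaled per plate between neutral and stimulator controls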;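 further: PAF is a Pseudomonas aeruginosa culture filtrate used as stimulus; plate controls were PAF-stimulated DMSO wells for no effect and unstimulated DMSO wells for full effect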
HIF-2a block: HIF-2a reporter inhibitors, primary screen, luminescence, 786-0 RCC cells; 786-0 RCC cells HIF-2a reporter, luciferase luminescence, overnight; inhibition, % at 18.8 µM; actives 0.72% (n = 360,000); AID 624352, 2012;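 active means inhibition of the luminescence signal of 40% or more relative to plate controls, in a single-dose primary screen at 18.75 µM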
Shn3 inh set2: reduction of Shn3 3'UTR firefly luciferase signal, primary screen, Schnurri-3 inhibitor project, cell-based, Clone20 osteoblasts, set 2; inhibition, % at 12.5 µM; actives 0.52% (n = 360,000); AID 588674, 2011; Clone20 osteoblast Shn3 3'UTR firefly luciferase, 24 h;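 active means mean inhibition of at least 75% with every replicate also reaching 75%; inconclusive means mean inhibition at least 75% but some replicate below; inactive means mean inhibition below 75%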;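 further: 0% = median of neutral control wells and 100% = pilot-screen positive control compound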
TRPM1 prom inh: inhibitors of MITF-dependent TRPM1 promoter reporter, primary screen, cell-based, SK-MEL-5, single point, luciferase. SK-MEL-5 TRPM1 promoter luciferase, 24 h. inhibition, % at 12.5 µM. actives 0.83% (n = 330,000). AID 488899, 2010;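 active means mean inhibition across replicates of 60% or more, whatever share of single replicates reaches that level; inconclusive means some that reach 60%, reason not given; inactive means mean inhibition across replicates below 60%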
Peg3 promoter: Peg3 promoter-driven luciferase inhibitors, primary screen, cell-based, HeLa, luciferase luminescence. HeLa PEG-Prom luciferase reporter, overnight. inhibition, % at 20 µM. actives 1.7% (n = 360,000). AID 588405, 2011;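 active means inhibition of at least 50% at 20 µM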
Starred values were filed as active, the others as inactive; i = inactive; ? = inconclusive; nt = not tested or not shown. Hits are enriched below; roughly 2.7% of the tested compounds scored in any of these assays.

SMILES	KKLEB cytotox	CF NFkB block	HIF-2a block	Shn3 inh set2	TRPM1 prom inh	Peg3 promoter
Cc1cc(C)n(-c2nc(SCCN(C)C)c3c4c(sc3n2)COC(C)(C)C4)n1	-34	6	-29	5	0	54*
CC1CCC(NC(=O)c2cccn2C)CC1 (centres undefined)	6	8	-185	-109	-71	-284
O=C(C[C@@H]1C/C=C/CC[C@H](Cc2ccc(F)cc2)C(=O)OC[C@@H](Cc2ccccc2)NC1=O)N[C@H](CO)Cc1ccccc1	-91*	62*	9	54	91*	82*
CC(C)C[C@@H]1COc2cc(N3CC[C@H](O)C3)ccc2S(=O)(=O)N1	nt	nt	-5	nt	nt	nt
COc1ccc(OC)c2nc3c(C(=O)NCCN(C)C)cccc3nc12	11	-222	7	41	73*	90*
O=C(CSc1nc2ncc(Br)cc2[nH]1)Nc1ccccc1-c1ccccc1	-9	43	24	15	11	53*
O=C(c1ccccc1)C(CN1CCCCC1)c1ccccc1 (centres undefined)	-63*	85*	27	?	97*	103*
CCCCCN(C(=O)CCC(=O)OCCOc1cccc(Cl)c1)c1c(N)n(CCCC)c(=O)[nH]c1=O	3	20	18	12	8	11
CC(=O)N(C1CC(C)C(C#N)(C#N)C1(C#N)C#N)N(C)C (centres undefined)	0	6	46*	93*	86*	102*
O=C(NCC1CCCCC1)c1ccc(F)cc1Cl	-3	11	-163	-62	-69	-216
S=C(c1cn(CCOc2ccccc2)c2ccccc12)N1CCCC1	-8	10	-12	9	2	10
COc1ccc(/C=C\C(=O)O[C@@H]2C(O)C(O[C@@H]3OC(C)[C@H](O[C@@H]4OCC(O[C@H]5O[C@H](CO)[C@@H](O)C(O)C5O)C(O)C4O)C(O)C3O)[C@H](OC(=O)[C@]34CCC(C)(C)C[C@@H]3C3=CCC5[C@@]6(C)CC(O)C(O[C@@H]7OC(CO)C(O)[C@H](O)[C@H]7O)[C@@](C)(C(=O)O)C6CC[C@@]5(C)[C@]3(CO)CC4)O[C@H]2C)cc1 (some centres undefined)	8	-58	34	-1	68*	51*
Cc1cccc(N2CC(C(=O)Nc3ccccc3N3CCOCC3)CC2=O)c1C (centres undefined)	9	-29	12	75	2	5
CC[C@]12c3[nH]c4ccc(OC)cc4c3CCN1C(=O)C(CC(=O)NCC13CC4CC(CC(C4)C1)C3)C[C@@H]2C(=O)N1CCN(C(=O)C2CC2)CC1 (some centres undefined)	-4	11	5	5	4	-1
C=CCn1cnc2c(c1=O)c1nc3ccccc3nc1n2/N=C/c1cccc(OC)c1OC	-1	-49	-35	-13	-36	61*
CCCCc1ccc(S(=O)(=O)NC(=O)C2(C)CCN2C(=O)c2cccc(F)c2)cc1 (centres undefined)	-8	-8	12	-2	nt	2
CC(C)C[C@H]1CNC(=S)N1C[C@H]1CCCN1C[C@H](Cc1ccc(O)cc1)N1C[C@H](CC(C)C)N(CC2CCCCCC2)C1=S	-9	42	-4	12	nt	19
Cc1nc(NC(=O)c2ccco2)sc1-c1csc(Nc2ccc(Cl)cc2Cl)n1	-7	22	-41	-17	-15	-3
CCOc1cccc(/C=N/NC(=O)c2cc(-c3cccn3C)n[nH]2)c1O	10	-8	-38	88*	44	40
CCOc1cc(C(=O)O/N=C(\N)c2ccccn2)cc(OCC)c1OCC	1	-3	-56	-17	1	84*
O=S(=O)(NCc1ccccn1)c1cc(Cl)ccc1Cl	4	-1	8	-1	-9	1
Cc1nc([N+](=O)[O-])c(Br)n1CC(=O)c1ccccc1	-8	31	31	9	-3	11
Cc1nc(SCC(=O)Nc2ccc(F)cc2)c(C#N)c(C)c1CC(=O)c1ccc(Br)cc1	-35	33	9	33	65*	91*
O=C(/C=C\c1ccc(-c2ccccc2)o1)c1ccccc1	-10	6	-166	60	-33	80*
CCCCn1c(N)c(N(CC(C)C)C(=O)CSC(C)C(=O)Nc2cc(C)on2)c(=O)[nH]c1=O (centres undefined)	-1	11	16	-19	-16	28
SMILES	KKLEB cytotox	CF NFkB block	HIF-2a block	Shn3 inh set2	TRPM1 prom inh	Peg3 promoter
O=C(O)C1(S(=O)(=O)CCC(F)=C(F)F)CC1	0	-8	10	-10	-4	-10
CC(=O)Nc1sc(C)c(C)c1C(=O)OCC(=O)NCc1ccccc1	-3	-7	-19	-11	15	-12
CCCCCC(=O)N1C[C@@H](O)[C@H](n2cc(COC(=O)c3ccccc3)nn2)C[C@@H]1c1ccccc1	-14	24	5	2	nt	-6
Cc1nc2ccccc2n1/N=C/c1ccc([N+](=O)[O-])s1	-20	21	-8	92*	82*	43
COc1ccc(NC(=O)Nc2nc(C(N)Cc3ccc(C(F)(F)F)cc3)cs2)cc1 (centres undefined)	-17	28	2	34	nt	98*
CCCCCc1cc(=O)oc2c(C(CCN3CCN(c4ccccc4)CC3)c3ccc(N(C)C)cc3)c(OC)cc(OC)c12 (centres undefined)	-3	27	7	64	3	2
CC(NCc1ccc(OCc2ccc(Cl)cc2)cc1)C(O)c1ccccc1 (centres undefined)	-18	32	-63	97*	13	104*
CCc1ccc(S(=O)(=O)Nc2cc(SCC(=O)O)c(O)c3ccccc23)cc1	4	64*	-2	4	46	-2
O=C(OC1CCOC1=O)c1ccc(Cl)c(S(=O)(=O)N2CCOCC2)c1 (centres undefined)	-5	1	-6	-22	3	-2
Cc1ccc(/C=C2/CNC/C(=C/c3ccc(C)cc3)C2=O)cc1	-63*	80*	85*	-17	91*	105*
COc1ccc(C(=O)/C(C#N)=N/Nc2ccc([N+](=O)[O-])cc2)cc1	-33	56*	-1	89*	72*	38
COc1ccc(C(=O)C(CCC(CNC(C)(C)C)C(=O)c2ccc(OC)cc2)CNC(C)(C)C)cc1 (centres undefined)	-27	42	45*	5	95*	105*
NC1=C(Cl)C(=O)c2ccc(S(N)(=O)=O)cc2C1=O	-95*	89*	97*	98*	96*	110*
COc1ccc(C(O)c2nc(-c3cccc(F)c3)cs2)cc1 (centres undefined)	-37	-5	-49	82*	nt	-32
COc1ccc(CC(N)c2csc(NC(=O)CCc3ccccc3)n2)cc1 (centres undefined)	-7	-4	-12	-18	nt	33
CCCC(=O)O[C@]1(C(=O)CO)CC[C@H]2[C@@H]3CCC4=CC(=O)CC[C@]4(C)[C@H]3[C@@H](O)C[C@@]21C	12	95*	23	16	-12	-1
